Shiga inhibitor – blocks Shiga toxin action in Vero cells | Vero cells, Shiga toxin protein synthesis inhibition reporter | hit rate 9.2% among 290,000 | inhibition, % at 38.7 µM; in the data active = inhibition mostly above about 28%, no sharp cut-off; inactive = mostly below about 43%; note: 0% is about no effect
LASV entry inh – Lassa virus entry inhibition; Lassa virus pseudotype entry inhibition, cell reporter; hit rate 1.2% among 300,000; Potency, µM (titrated, usually from 37.9 µM), for the others: at the highest dose activity change, negative = inhibition, actives largely listed as inhibitors; AID 540256; calls by dose curve; tested in HEK293 cells; note: potency is the fitted concentration of half-maximal effect; % is set by controls: 0 for no effect and ±100 for the full control effect; nearly all actives have a fitted effect of over 50% in size
HCV inh – inhibitors of hepatitis C virus infection; AID 651820; Potency, µM (top dose mostly 41.8 µM), for the others: at the top dose activity change, negative = inhibition, usual class: inhibitors; Huh7.5.1 HCVcc-Cre infection, luciferase reporter, 44 h; hit rate 3.4% among 340,000; active = well fitted inhibition curve with a large enough effect; inconclusive = small, poorly fitted or top-dose-only effect, or another doubt; inactive = no such curve, though single readings can be large or run the other way; note: potency is the fitted concentration of half-maximal effect; % is set by controls: 0 for no effect and ±100 for the full control effect
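Antiviral activity was scored by luciferase reporter output from cells infected with HCVcc-Cre (~0.5 moi) in presence of compound, 44 h infection period, cells seeded 1,000/well 4 h prior.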
MARV entry inh – Marburg virus entry inhibition; Marburg virus pseudotyped entry inhibition, cell reporter; Potency, µM (doses to about 37.8 µM), without a hit: top-dose activity change, negative = inhibition, most hits filed as inhibitors; hit rate 1.8% among 300,000; AID 540276; calls by dose curve; tested in HEK293 cells; note: potency is the fitted concentration of half-maximal effect; % is set by controls: 0 for no effect and ±100 for the full control effect
CHX counter – counter-screen for Shiga toxin inhibitors: cycloheximide protein synthesis inhibition; cell reporter, cycloheximide protein synthesis inhibition counterscreen; max response, %; hit rate 12% among 300,000; AID 2314; in the data active = max response mostly above about 13%, no sharp cut-off; inactive = mostly below about 14%; note: read at 38.3 µM for the half of the compounds with a filed dose; 0% is about no effect
FMDV inh – blocks foot and mouth disease virus | AID 1159524 | Potency, µM (highest dose often 57.9 µM), for inactives: top-dose activity change, negative = inhibition, usual class: inhibitors | FMDV antiviral cell-based qHTS | hit rate 1.2% among 410,000; calls by dose curve; tested in HEK293T cells; note: read-out not given here; potency is the fitted concentration of half-maximal effect; % is set by controls: 0 for no effect and ±100 for the full control effect; nearly all actives have a fitted effect of over 45% in size
An asterisk follows results filed as active; [ ] = dose if it differs, or a comment. Sampled rows, rich in hits. Any-hit rate of the full collection: about 13%.

`COc1cccc(CN2CC(C(=O)NC3CCC(O)CC3)CCC2=O)c1` (centres undefined) gave Shiga inhibitor -6, LASV entry inh -4%, HCV inh 23%, MARV entry inh 17%, CHX counter -2 and FMDV inh -23%.
Screening CCOC(=O)c1c(NC(=O)COC(=O)c2cccnc2OCC)sc(C(=O)N(CC)CC)c1C returned LASV entry inh inconclusive, HCV inh inconclusive, MARV entry inh inconclusive and FMDV inh 16µM*.
Screening O=C(c1cccc(-c2ccc(O)cc2)c1)N1CCOCC1 returned Shiga inhibitor 22, LASV entry inh -2%, HCV inh 21%, MARV entry inh -8%[46.1 µM], CHX counter 13* and FMDV inh 29%.
For O=C(Nc1ccc(SC(F)F)cc1)c1ccc2nccnc2c1 the results were Shiga inhibitor 41*, LASV entry inh 9%, HCV inh 3.5µM*, MARV entry inh inconclusive and CHX counter 46*.
For CNc1ncnc2sc(-c3ccccc3)cc12 the results were Shiga inhibitor 15, LASV entry inh -30%, HCV inh inconclusive, MARV entry inh -5%, CHX counter 12 and FMDV inh 8%.
For C/C(=N\NC(=O)c1ccncc1)c1ccc(NC(=O)c2ccc(Cl)cc2)cc1 the results were Shiga inhibitor 97*, HCV inh -1%, CHX counter 57* and FMDV inh 15%.
For Cn1cc(S(=O)(=O)N2CCOCC2)cc1C(=O)Nc1cccc(C#N)c1 the results were LASV entry inh 17%[46.1 µM] and FMDV inh -8%.
For COc1ccc(CN2CCN(CCSc3ccc(C)cc3)CC2)c(OC)c1OC the results were Shiga inhibitor -3, HCV inh 14µM*, CHX counter -1 and FMDV inh inconclusive.
Screening COc1cc(C2CC(c3cccs3)=NN2C(=O)CCl)ccc1OC(F)F (centres undefined) returned Shiga inhibitor 63*, LASV entry inh inconclusive, HCV inh 11µM*, MARV entry inh inconclusive, CHX counter 15 and FMDV inh 16µM*.
`Cc1ccc(CNC(=O)CN2CCN(Cc3ccc(F)cc3Cl)C2=O)cc1` gave LASV entry inh 1%[46.1 µM], MARV entry inh 14%[46.1 µM] and FMDV inh -9%.
For O=C(NC1CCCC1)c1n[nH]c2ccccc12 the results were Shiga inhibitor 54, HCV inh 13%, CHX counter 43* and FMDV inh 77%.
Screening COCCN(CCOC)C(=O)C1CCN(c2ccc(S(=O)(=O)N3CCOCC3)cc2[N+](=O)[O-])CC1 returned LASV entry inh -5%, HCV inh 3%, MARV entry inh inconclusive and FMDV inh 1%.
Screening Cc1ccc(NC(=O)CNc2cccc(S(=O)(=O)N3CCCC3)c2)cc1F returned LASV entry inh -11%, HCV inh inconclusive, MARV entry inh inconclusive and FMDV inh -5%.
Screening CC(=O)Nc1ccc(S(=O)(=O)N(C)CC(=O)NC2CCCCCCC2)cc1 returned LASV entry inh -16%, HCV inh -3%, MARV entry inh -3% and FMDV inh -21%.
`CC(=O)c1c(OC(=O)c2ccccc2)ccnc1C(F)(F)F` gave HCV inh 13% and FMDV inh -13%.
Screening COc1ccc(Cl)cc1Nc1nc(N)c2ccccc2n1 returned LASV entry inh -24%[46.1 µM], HCV inh 14µM*, MARV entry inh inconclusive, CHX counter 25* and FMDV inh 9%.
Screening CCNC(=O)C1CCCN(C(=O)c2ccc3c(c2)OCO3)CC1 (centres undefined) returned FMDV inh -16%.
For CC(=O)c1cccc(NC(=O)Nc2ccc3c(c2)CCC3)c1 the results were Shiga inhibitor 41*, LASV entry inh -10%[46.1 µM], HCV inh -16%, MARV entry inh 9%[46.1 µM], CHX counter 35* and FMDV inh 12%.
`Oc1ccccc1-c1nc(NCCN2CCOCC2)c2ccccc2n1` gave Shiga inhibitor -16, LASV entry inh 5%, HCV inh 7.1µM*, MARV entry inh 1%, CHX counter -4 and FMDV inh inconclusive.
`O=C(NCc1ccco1)c1ccc2c(=O)n(Cc3ccco3)c(SCC(=O)N3CCCC3)nc2c1` gave Shiga inhibitor 39*, LASV entry inh 10%, HCV inh 13µM*, MARV entry inh inconclusive, CHX counter 33* and FMDV inh -3%.
Screening O=C(c1ccc2c(Cl)c3c(nc2c1)CCCC3)N1CCN(c2ccccc2)CC1 returned LASV entry inh -1%[46.1 µM], MARV entry inh -23%[46.1 µM] and FMDV inh -4%.

Screening results (PubChem)
